19 compounds from PubChem BioAssay (EPA / NIEHS) can be followed below.

What all share (details): mRNA level, 48 h; actives raise or lower the signal
Read-out in experiment [1]: Hypoxia-inducible factor 1-alpha (Homo sapiens) (UniProt Q16665)
Nature of the experiment: LTEA_HepaRG_HIF1A: Life Technologies and Expression Analysis (LTEA) Assay for Hypoxia-inducible factor 1 (HIF1A) Trancription factor using HepaRG (AID 2283503). Summed up:
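HIF1A transcript level read by qRT-PCR (ACTB, GAPDH, POLR2A normalization) after 48 h chemical exposure of HepaRG cultures. Eight half-log concentrations, top 100 uM, 0.5% DMSO vehicle, duplicates; bidirectional curve fit against DMSO baseline.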

Read-out in experiment [2]: 3-Hydroxy-3-Methylglutaryl-CoA Synthase 2 (HMGCS2), HMGCS2 (gene 3158)
Nature of the experiment: LTEA_HepaRG_HMGCS2: Life Technologies and Expression Analysis (LTEA) Assay for 3-Hydroxy-3-Methylglutaryl-CoA Synthase 2 (HMGCS2) using HepaRG (AID 2283504). Summed up:
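Expression of HMGCS2 in human HepaRG liver cells is measured by qRT-PCR 48 h after dosing (highest 100 uM, half-log series, 0.5% DMSO). Values come from bidirectional concentration-response fitting with DMSO as baseline.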

Read-out in the next experiment: HGF (gene 3082)
Nature of the experiment: LTEA_HepaRG_HGF: Life Technologies and Expression Analysis (LTEA) Assay for Hepatocyte Growth Facto (HGF) using HepaRG (AID 2283505). The gist of the method: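 Gain or loss of HGF mRNA in human HepaRG liver cells after 48 h chemical exposure; eight concentrations up to 100 uM with 0.5% DMSO vehicle, quantified by TaqMan qRT-PCR.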

Read-out in experiment [3]: Insulin Like Growth Factor 1 (IGF1), IGF1 (gene 3479)
Nature of the experiment: LTEA_HepaRG_IGF1: Life Technologies and Expression Analysis (LTEA) Assay for Insulin Like Growth Factor 1 (IGF1) using HepaRG (AID 2283506). Summed up:
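Expression measured by TaqMan qRT-PCR on a Fluidigm array, with three housekeeping genes for normalisation, after 48 h treatment of HepaRG cells. Top concentration 100 uM with half-log steps, 0.5% DMSO vehicle, bidirectional fit.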

Read-out in experiment [4]: Intercellular Adhesion Molecule 1 (ICAM1), ICAM1 (gene 3383)
Nature of the experiment: LTEA_HepaRG_ICAM1: Life Technologies and Expression Analysis (LTEA) Assay for Intercellular Adhesion Molecule 1 (ICAM1) using HepaRG (AID 2283507). The gist of the method: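 Gain or loss of transcript in HepaRG hepatic cells is quantified by qRT-PCR after 48 h chemical exposure (up to 100 uM, half-log steps), with DMSO as baseline.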

Read-out in experiment [5]: Insulin-like growth factor-binding protein 1 (IGFBP1), IGFBP1 (gene 3484)
The experiment can be described thus: LTEA_HepaRG_IGFBP1: Life Technologies and Expression Analysis (LTEA) Assay for Insulin-like growth factor-binding protein 1 (IGFBP1) using HepaRG (AID 2283508). The gist of the method:
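mRNA induction or loss was quantified by qRT-PCR after 48 h chemical exposure of human HepaRG cells, with 0.5% DMSO as vehicle and baseline. Concentration-response over eight points up to 100 uM.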

Read-out in experiment [6]: Interleukin 6 (IL6), IL6 (gene 3569)
Nature of the experiment: LTEA_HepaRG_IL6: Life Technologies and Expression Analysis (LTEA) Assay for Interleukin 6 (IL6) using HepaRG (AID 2283509). Summed up:
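Changes in IL6 mRNA, up or down relative to 0.5% DMSO controls, were derived from concentration-response curves in human HepaRG cells treated for 48 h at up to 100 uM, with ACTB, GAPDH and POLR2A as normalizers.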

Read-out in experiment [7]: Interleukin 6 Receptor (IL6R), IL6R (gene 3570)
The experiment can be described thus: LTEA_HepaRG_IL6R: Life Technologies and Expression Analysis (LTEA) Assay for Interleukin 6 Receptor (IL6R) using HepaRG (AID 2283510).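 For AC50: differentiated human HepaRG liver cells in serum-free induction medium; TaqMan qRT-PCR signal normalized to ACTB GAPDH and POLR2A housekeeping genes.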 Summed up:
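IL6R transcript level by qRT-PCR after 48 h chemical exposure (8-point, half-log, max 100 uM, 0.5% DMSO vehicle) of HepaRG cells in serum-free induction medium. Normalized to three housekeeping genes; curves fitted in both directions relative to DMSO.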

Read-out in experiment [8]: Potassium channel subfamily K member 1 (KCNK1), KCNK1 (gene 3775)
Nature of the experiment: LTEA_HepaRG_KCNK1: Life Technologies and Expression Analysis (LTEA) Assay for Potassium channel subfamily K member 1 (KCNK1) using HepaRG (AID 2283511). Summed up: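 Human HepaRG cultures receive test chemicals for 48 h in 0.5% DMSO, top concentration 100 uM with half-log dilutions. Induction or suppression of KCNK1 mRNA relative to DMSO is derived by bidirectional fitting of qRT-PCR data.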

Read-out in experiment [9]: Keratin 19 (KRT19), KRT19 (gene 3880)
The experiment can be described thus: LTEA_HepaRG_KRT19: Life Technologies and Expression Analysis (LTEA) Assay for Keratin 19 (KRT19) using HepaRG (AID 2283512). Summed up: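 Gene-expression endpoint in the human liver line HepaRG after 48 h exposure to up to 100 uM test chemical with 0.5% DMSO vehicle; KRT19 mRNA by qRT-PCR, analyzed bidirectionally versus DMSO.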

Activity calls are given as the source filed them. Rule for the calls: active = hit-call score of the fitted dose curve at least 0.9, where 1 is the maximum; inactive = score below 0.9.

Hypoxia-inducible factor 1-alpha (Homo sapiens), sequence (Q16665 whole entry, looked up): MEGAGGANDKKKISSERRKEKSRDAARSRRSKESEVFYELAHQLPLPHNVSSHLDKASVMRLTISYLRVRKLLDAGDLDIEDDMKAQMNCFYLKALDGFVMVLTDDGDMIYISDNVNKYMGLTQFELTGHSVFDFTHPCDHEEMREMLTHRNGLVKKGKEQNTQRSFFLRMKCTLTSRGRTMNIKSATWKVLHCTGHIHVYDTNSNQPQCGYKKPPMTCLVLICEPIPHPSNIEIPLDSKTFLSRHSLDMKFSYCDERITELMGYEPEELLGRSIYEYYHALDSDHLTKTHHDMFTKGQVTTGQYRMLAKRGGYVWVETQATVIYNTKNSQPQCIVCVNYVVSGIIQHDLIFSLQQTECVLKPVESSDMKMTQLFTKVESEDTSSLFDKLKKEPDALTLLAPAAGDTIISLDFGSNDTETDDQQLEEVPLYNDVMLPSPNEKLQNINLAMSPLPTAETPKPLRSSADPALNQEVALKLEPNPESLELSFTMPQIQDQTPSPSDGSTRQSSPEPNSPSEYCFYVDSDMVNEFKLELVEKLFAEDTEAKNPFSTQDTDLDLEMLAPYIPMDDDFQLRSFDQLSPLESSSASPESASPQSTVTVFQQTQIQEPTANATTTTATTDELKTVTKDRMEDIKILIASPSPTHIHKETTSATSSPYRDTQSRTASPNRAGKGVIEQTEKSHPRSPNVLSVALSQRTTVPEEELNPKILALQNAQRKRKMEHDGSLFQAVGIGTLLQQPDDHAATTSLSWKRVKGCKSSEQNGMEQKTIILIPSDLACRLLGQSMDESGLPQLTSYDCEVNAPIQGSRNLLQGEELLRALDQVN

As to `C=CCCCCCCCCC(=O)O`, the result (in experiment [1]; in [2]; with HGF (gene 3082); in experiment [3]; in [4]; in [5]) was inactive. The outcome in experiment [6], in experiment [7], in experiment [8] and in experiment [9] was inactive.
As to `CCCCC(CC)COC(=O)CCCCCCCCC(=O)OCC(CC)CCCC` (stereo not given), the outcome (in experiment [1]; in experiment [2]; with HGF (gene 3082); in [3]; in experiment [4]; in [5]) was inactive. Besides, the compound was called inactive in experiment [6], in experiment [7], in experiment [8] and in experiment [9].
Consider `CC(=O)OCCC(C)C`, for which the outcome (in [1]; in [2]; with HGF (gene 3082); in experiment [3]; in [4]; in [5]) was inactive. The result in experiment [6], in [7], in experiment [8] and in experiment [9] was inactive.
Turning to `CC(=O)OC[C@H]1O[C@@](COC(C)=O)(O[C@H]2O[C@H](COC(C)=O)[C@@H](OC(C)=O)[C@H](OC(C)=O)[C@H]2OC(C)=O)[C@@H](OC(C)=O)[C@@H]1OC(C)=O`, the outcome (in experiment [1]; in experiment [2]; with HGF (gene 3082); in [3]; in [4]; in experiment [5]) was inactive. The compound was classed as inactive in experiment [6], in experiment [7], in experiment [8] and in experiment [9].
As to `CC[C@H]1CC[C@H](NCc2cc3c(cc2OC)[C@H]2C[C@H]2C(=O)N3C)[C@H](c2ccccc2)N1`, the outcome (in [1]; in [2]; with HGF (gene 3082); in experiment [3]; in experiment [4]; in [5]) was inactive. Also, the compound was called inactive in experiment [6], in experiment [7], in experiment [8] and in experiment [9].
`CC(C)CCCCCCOC(=O)c1ccc(C(=O)OCCCCCCC(C)C)c(C(=O)OCCCCCCC(C)C)c1`: the result (in experiment [1]; in experiment [2]; with HGF (gene 3082); in [3]; in experiment [4]; in experiment [5]) was inactive. The result in [6], in experiment [7], in experiment [8] and in [9] was inactive.
Broadly, the AC50 is the midpoint of the concentration-response curve, whichever way the signal moves. `CCCCCCCCO`: the call (in experiment [1]; in experiment [2]; in the experiment with HGF (gene 3082); in experiment [3]; in [4]; in [5]) was inactive. The compound was classed as inactive in experiment [6], in experiment [7] and in [9]. Also, the AC50 in experiment [8] is 83.9 µM (active).
Regarding `CCC(C)(C)C(=O)O[C@H]1C[C@@H](C)C=C2C=C[C@H](C)[C@H](CC[C@@H]3C[C@@H](O)CC(=O)O3)[C@H]21`, the compound was classed as inactive (in [1]; in experiment [2]; with HGF (gene 3082); in experiment [3]; in experiment [4]; in experiment [5]). Also, the compound was called inactive in [6], in experiment [7], in experiment [8] and in experiment [9].
With `O=C(NS(=O)(=O)/C=C/c1ccccc1)c1ccc(F)cc1Cl`, the compound was classed as inactive (in experiment [1]; with HGF (gene 3082); in experiment [4]; in [5]; in [6]; in experiment [7]). Moreover, the call in experiment [8] and in [9] was inactive. Also, the AC50 is 27.9 µM (active) in experiment [2] and 8.33 µM (active) in experiment [3].
As to `COC(=O)CC(=O)OC`, the compound was called inactive (in [1]; in experiment [2]; in the experiment with HGF (gene 3082); in [3]; in experiment [4]; in experiment [5]). Also, the outcome in [6], in experiment [7], in experiment [8] and in experiment [9] was inactive.
`COC(=O)c1ccccc1O`: the result (in experiment [1]; in [2]; with HGF (gene 3082); in experiment [3]; in [4]; in experiment [5]) was inactive. The call in experiment [6], in experiment [7], in [8] and in experiment [9] was inactive.
Regarding `O=C(CCCCCCCCc1cccnc1)N1CCC(C=C(c2ccccc2)c2ccccc2)CC1`, the AC50 in experiment [1] is 77.2 µM (active); in experiment [2], 22.9 µM (active); with HGF (gene 3082), 11.9 µM (active); in [3] it was 16.5 µM (active); in experiment [4], 16.4 µM (active); in experiment [5], 28.5 µM (active). In addition, the AC50 in [6] was 22.6 µM (active); in [7], 89.3 µM (active); in experiment [8] it was 50 µM (active). In addition, in experiment [9], the compound was classed as inactive.
For `CC(C)=CCCC(C)=CC=O`, the result (in [1]; in [2]; with HGF (gene 3082); in experiment [3]; in experiment [4]; in [5]) was inactive. In addition, the call in experiment [6], in [7], in experiment [8] and in experiment [9] was inactive.
`Cc1ccc(C)c(O)c1`: the compound was called inactive (in experiment [1]; in [2]; with HGF (gene 3082); in experiment [3]; in [4]; in experiment [5]). Further, the result in experiment [6], in [7], in experiment [8] and in experiment [9] was inactive.
`CCCCCCCCCCCCc1ccccc1`: the compound was classed as inactive (in experiment [1]; in experiment [2]; in the experiment with HGF (gene 3082); in experiment [3]; in experiment [4]; in [5]). The compound was called inactive in experiment [6], in experiment [7], in [8] and in [9].
For the compound `On1ccccc1=S`, the call (in experiment [1]; in experiment [2]; in the experiment with HGF (gene 3082); in experiment [3]; in experiment [4]; in experiment [5]) was inactive. Besides, the result in experiment [6], in [7], in experiment [8] and in [9] was inactive.
Take `CCNc1ccccc1`: the compound was classed as inactive (in experiment [1]; in [2]; with HGF (gene 3082); in experiment [3]; in [4]; in experiment [5]). Besides, the compound was called inactive in experiment [6], in [7], in [8] and in experiment [9].
As for `CNS(=O)(=O)c1cc(C(=O)N2CCC(CCN3C4CCC3CC(n3c(C)nc5ccccc53)C4)(c3cccc(F)c3)CC2)c(Cl)cc1F` (stereo not given), the result (in experiment [1]; in the experiment with HGF (gene 3082); in experiment [6]; in experiment [7]; in experiment [8]) was inactive. In addition, the AC50 in experiment [2] is 23.5 µM (active); in experiment [3], 16.3 µM (active); in [4], 26.4 µM (active); in experiment [5] it was 30.5 µM (active); in [9], 18.3 µM (active).
With `Cc1ccc(N)cc1O`, the call (in experiment [1]; in [2]; in the experiment with HGF (gene 3082); in [3]; in [4]; in [5]) was inactive. Also, the compound was called inactive in experiment [6], in experiment [7], in [8] and in experiment [9].
